Calls of active or inactive are those of the source. Entries that show only a call come without a potency. Calls come from the whole dose curve.

Chain of Acetylcholinesterase (Homo sapiens) (P22303 whole entry, looked up): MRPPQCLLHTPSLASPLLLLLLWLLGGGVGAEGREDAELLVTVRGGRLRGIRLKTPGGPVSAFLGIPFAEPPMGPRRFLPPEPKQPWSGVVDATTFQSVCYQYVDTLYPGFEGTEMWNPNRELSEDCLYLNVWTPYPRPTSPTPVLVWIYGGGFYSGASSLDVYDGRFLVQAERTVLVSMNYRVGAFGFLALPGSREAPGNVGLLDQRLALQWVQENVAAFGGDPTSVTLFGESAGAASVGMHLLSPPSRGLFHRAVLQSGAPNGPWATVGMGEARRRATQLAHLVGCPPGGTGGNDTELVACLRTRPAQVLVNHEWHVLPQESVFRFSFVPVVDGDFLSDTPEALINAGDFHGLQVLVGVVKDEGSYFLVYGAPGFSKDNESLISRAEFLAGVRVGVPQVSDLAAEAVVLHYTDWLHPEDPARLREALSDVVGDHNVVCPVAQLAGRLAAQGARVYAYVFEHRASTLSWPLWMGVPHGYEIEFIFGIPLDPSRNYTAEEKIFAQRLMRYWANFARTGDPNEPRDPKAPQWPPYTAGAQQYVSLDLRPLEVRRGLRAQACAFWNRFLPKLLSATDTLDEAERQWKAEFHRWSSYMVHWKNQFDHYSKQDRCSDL

This assay concerns the target Acetylcholinesterase (Homo sapiens) (UniProt P22303). As to the kind of experiment: Acetylcholinesterase (AChE) small molecule antagonists: enzyme-based qHTS assay with human liver microsomes (AID 1347399). Note: nearly all actives have a fitted effect of over 60% in size. Conditions: Potency: qHTS inhibition; outcome: qHTS inhibition; series mostly up to 115 µM. A digest of the protocol: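 Recombinant human AChE (50 mU/mL in the enzyme mix) and human liver microsomes (0.25 mg/mL final) were preincubated with compound and NADPH (0.25 mg/mL final) for 30 min at 37 C. Acetylthiocholine/DTNB was then added; thiocholine was read colorimetrically after 10 min at room temperature.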
A general note: In qHTS, concentration-response curves come from the screen itself.
With `CCCCCC1=CCCC1=O`, the Potency entry is “inactive”. The result for `O=C(Cl)c1ccc(Cl)cc1Cl` reads “inactive”; that for `O=C(O)c1cccc(C(=O)O)c1`, “inactive”; that for `COc1ccc2cc1Oc1cc3c(cc1OC)CC[N+](C)(C)[C@H]3Cc1ccc(cc1)Oc1c(OC)c(OC)cc3c1[C@@H](C2)[N+](C)(C)CC3`, “inactive”. As for `CC/C=C\CCOC(C)OCC` (stereo not given), the entry is “inactive”.

For `Cc1cc(CCCOc2c(C)cc(-c3noc(C(F)(F)F)n3)cc2C)on1`, the Potency entry was “inactive”. As for `C[C@]12CCC(=O)C=C1CC[C@@H]1[C@@H]2C(=O)C[C@@]2(C)[C@H]1CC[C@]2(O)C(=O)CO`, the entry is “inactive”. The result for `CC(O)C(CO)C(C)O` (stereo not given) reads “inactive”. The result for `CSCC[C@H](NC(=O)[C@H](Cc1c[nH]c2ccccc12)NC(=O)CCNC(=O)OC(C)(C)C)C(=O)N[C@@H](CC(=O)O)C(=O)N[C@@H](Cc1ccccc1)C(N)=O` reads “inactive”; that for `CCc1cccc2c(CCO)c[nH]c12`, “inactive”; that for `CC(C)(CO)C(O)C(=O)NCCCO` (stereo not given), “inactive”. With `CC(=O)Nc1ccccc1`, the Potency result was “inactive”. The result for `Cc1cc(Cc2cc(C)cc(C(C)(C)C)c2O)c(O)c(C(C)(C)C)c1` reads “inactive”; that for `C[Si]1(C)O[Si](C)(C)O[Si](C)(C)O[Si](C)(C)O[Si](C)(C)O1`, “inactive”; that for `CC(C)(C)c1cccc(C(C)(C)C)c1O`, “inactive”.

On to `OCCCCCCCCCCCCBr`, for which the Potency result was “inactive”. The result for `NS(=O)(=O)c1ccccc1OC(F)(F)F` reads “inactive”; that for `O=C(c1ccc(O)cc1)c1ccc(O)c(O)c1O`, “inactive”; that for `CC(=O)C(=O)O`, “inactive”. As for `CS(=O)(=O)c1ccc(Cl)cc1`, the entry is “inactive”; as for `CC(C)CC=O`, “inactive”. As for `CCCCC(CC)COC(=O)c1ccc(N(C)C)cc1` (stereo not given), the entry is “inactive”; as for `CCCCCCCOC(=O)CCC`, “inactive”. As to `CCCCCC[C@@H](CCC)C(=O)O`, the Potency result is “inactive”. As for `O=C(Cl)c1ccc(C(=O)Cl)cc1`, the entry is “inactive”. As for `CC(C)CCOC(=O)/C=C/c1ccccc1`, the entry is “inactive”; as for `C=C(C)C(=O)OCCCCCCCC(C)C`, “inactive”. The result for `CCCCCCCCCOS(=O)(=O)O` reads “inactive”; that for `CCOC(=O)Cn1c(=O)sc2cccc(Cl)c21`, “inactive”; that for `C/C=C(\C)C(C)=O`, “inactive”. Take `CCCCCC(C)N` (stereo not given): the Potency entry was “inactive”. The result for `COc1cccc(OC)c1C(=O)N[C@@H]1C(=O)N2[C@@H]1SC(C)(C)[C@@H]2C(=O)O` reads “inactive”; that for `CCCCCCCCn1sc(Cl)c(Cl)c1=O`, “inactive”; that for `O=C(c1ccccc1)c1cccc(O)c1`, “inactive”. On to `C[C@H]1[C@H]2CC[C@H]3[C@@H]4CC=C5C[C@@H](N(C)C)CC[C@]5(C)[C@H]4CC[C@]23CN1C`, for which the Potency result was “inactive”. As for `OCc1ccccc1O`, the entry is “inactive”; as for `CCc1cccc(C)c1N(C(=O)CS(=O)(=O)O)C(C)COC` (stereo not given), “inactive”.

Consider `CC(=O)NNC(C)=O`, for which the Potency entry was “inactive”.

Consider `NC(=O)OCC(COC(N)=O)c1ccccc1`, for which the Potency entry was “inactive”.

With `O=C(O)c1cc(=O)c2c(OCC(O)COc3cccc4oc(C(=O)O)cc(=O)c34)cccc2o1`, the Potency result was “inactive”.
